Data: PubChem BioAssay (Tox21)
Values joined by “and” are separate entries in the source; they are usually repeats but may differ in a detail not shown here. Equal values may be shown once. Unmarked numbers belong to inactive results. Results filed as inconclusive are left out. Entries that show only a call come without a potency. Active and inactive are the calls of the source. Unless noted, the call rests on the fitted dose curve; in most records, active means well fitted curve in the direction sought with a large enough effect in the repeat runs; inconclusive means weak or mixed curves; inactive means no such curve, though single readings can be large; an effect the other way counts as inactive or inconclusive.

What was measured:
[1] = qHTS assay for small molecule agonists of the p53 signaling pathway (AID 651631; calls by dose curve; further: nearly all actives have a fitted effect of over 15% in size; further: potency means the concentration at half of the fitted maximal effect)
Procedure, shortened: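 Stably transfected HCT-116 cells (beta-lactamase behind p53 response elements) get compounds after a 5 h settling period; 16 h later at 37 °C, FRET substrate is loaded and fluorescence read after 2 h.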

[2] = qHTS assay for small molecules that induce genotoxicity in human embryonic kidney cells expressing luciferase-tagged ATAD5 (AID 651632); further: nearly all actives have a fitted effect of over 15% in size; further: potency means the concentration at half of the fitted maximal effect
Procedure, shortened: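 Quantitative HTS in HEK293T expressing luciferase-tagged ATAD5, whose levels rise upon DNA damage. Exposure ran 16 hr at 37C and 5% CO2, with luminescence read 30 min after Amplite addition at room temperature.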

[3] = qHTS assay for small molecule agonists of the p53 signaling pathway - cell viability (AID 651633; calls by dose curve; further: nearly all actives have a fitted effect of over 30% in size; further: potency means the concentration at half of the fitted maximal effect)
Procedure, shortened: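 Viability counter-read: CellTiter-Glo luminescence (30 min, room temperature) in the same p53RE-bla plates. These plates had been exposed to compounds for 16 h at 37 C.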

[4] = qHTS assay for small molecules that induce genotoxicity in human embryonic kidney cells expressing luciferase-tagged ATAD5 - cell viability (AID 651634; calls by dose curve; further: nearly all actives have a fitted effect of over 25% in size; further: potency means the concentration at half of the fitted maximal effect)
Procedure, shortened: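 After 15.5 hr incubation with compound at 37C, 5% CO2, HEK293T ATAD5-luciferase cells received CellTiter-Fluor reagent; fluorescence intensity was quantified following 30 min at 37C.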

[5] = qHTS assay for small molecule disruptors of the mitochondrial membrane potential - cell viability (AID 720634; calls by dose curve;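 further: human HepG2 liver cancer cells; series mostly up to about 83 µM; nearly all actives have a fitted effect of over 20% in size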)
Procedure, shortened: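 ATP-based luminescent viability readout (CellTiter-Glo, 30 min, room temperature) in HepG2 cells multiplexed with the m-MPI membrane potential dye; compound exposure lasted 1 hr at 37 C.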

[6] = qHTS assay for small molecule disruptors of the mitochondrial membrane potential (AID 720635); further: potency means the concentration at half of the fitted maximal effect
Procedure, shortened: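 Mitochondrial membrane potential tracked with Mito-MPS dye, red aggregates (ex 540/em 590 nm) against green monomers (ex 490/em 535 nm). Compound treatment 1 hr at 37C, dye 30 min in HepG2.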

[7] = qHTS assay to test for compound auto fluorescence at 590 nm (red) in HepG2 cells (AID 720674)
Procedure, shortened: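 1 hr compound incubation on HepG2 cells, 37 C, 5% CO2; plate read ex 540 nm / em 590 nm; intensities reported as Rose Bengal sodium equivalents.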

[8] = qHTS assay to test for compound auto fluorescence at 535 nm (green) in HepG2 cells (AID 720675)
[9] = qHTS assay to test for compound auto fluorescence at 460 nm (blue) in HEK293 cells (AID 720678)
Procedure, shortened: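 Blue-channel (Ex/Em 405/460 nm) intensity measured in HEK293 cultures after overnight compound exposure at 37C; signal expressed relative to triamterene. Cells plated 2,000 per well in 10% dialyzed FBS medium and allowed 4-5 hr to attach.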

[10] = qHTS assay to test for compound auto fluorescence at 590 nm (red) in HEK293 cells (AID 720679)
Procedure, shortened: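 Red-channel autofluorescence (Ex/Em 540/590 nm; Rose Bengal sodium reference) was measured after overnight 37C, 5% CO2 exposure of attached HEK293 cells, 2,000 per well in medium with 10% dialyzed FBS.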

Structure (SMILES)	Potency [1]	Potency [2]	Potency [3]	Potency [4]	Potency [5]	Potency [6]	outcome [7]	outcome [8]	Potency [9]	outcome [10]
Clc1ccccc1-c1nc(-c2ccncc2)no1	inactive	6.68 µM (active)	inactive	inactive	inactive	inactive	inactive	inactive	inactive	–
CC(C)(C)N	inactive	inactive	inactive	inactive	inactive	inactive	inactive	inactive	inactive	inactive
[O-][n+]1ccc(Cl)cc1	inactive	inactive	inactive	inactive	inactive	–	inactive	inactive	inactive	inactive
COc1cccc([C@H](O)C2CCN(CCc3ccc(F)cc3)CC2)c1OC	inactive	inactive	inactive	inactive	inactive	–	inactive	inactive	inactive	inactive
CCC(C)CCCC(C)(C)O (configuration not stated)	inactive	inactive	inactive	inactive	inactive	–	inactive	inactive	inactive	–
NCCOCCOCCN	inactive	inactive	inactive	inactive	inactive	–	inactive	inactive	inactive	–
C1CCN(CN2CCCCC2)CC1	inactive	inactive	inactive	inactive	inactive	inactive	inactive	inactive	inactive	inactive
CC(=O)c1cccnc1	inactive	inactive	inactive	inactive	inactive	–	inactive	inactive	inactive	inactive
CCCC(=O)OCc1ccccc1	inactive	inactive	inactive	inactive	inactive	–	inactive	inactive	inactive	inactive
O=C1CCCN1CCO	inactive	inactive	inactive	inactive	inactive	inactive	–	inactive	inactive	inactive
CCCCCC1CCC(=O)O1 (configuration not stated)	inactive	inactive	inactive	inactive	inactive	inactive	–	inactive	inactive	inactive
CC1=C(C)C(=O)C(C(CCCCCC(=O)O)c2ccccc2)=C(C)C1=O (configuration not stated)	inactive	inactive	inactive	inactive	inactive	inactive	inactive	inactive	inactive	inactive
Nc1cccc2c(=O)[nH][nH]c(=O)c12	inactive	inactive	inactive	inactive	inactive	inactive	inactive	inactive	inactive	inactive
CCCCCCCCCCCCCCCCC(=O)O	inactive	inactive	inactive	inactive	inactive	–	inactive	inactive	inactive	–
C=CC(C)(O)CC/C=C(/C)CCC=C(C)C (configuration not stated)	inactive	inactive	inactive	inactive	inactive	inactive	inactive	inactive	inactive	inactive
CCCCOC(=O)CC#N	inactive	inactive	inactive	inactive	inactive	–	inactive	inactive	inactive	inactive
COC(=O)/C=C/C(C)=C\C=C\C(C)=C\C=C\C=C(C)\C=C\C=C(C)\C=C\C(=O)O	inactive	inactive	inactive	inactive	inactive	–	inactive	inactive	inactive	inactive
C=CCCC	inactive	inactive	inactive	inactive	inactive	inactive	inactive	inactive	inactive	–
COc1cc(C)c(Cc2cnc(N)nc2N)cc1OC	inactive	inactive	inactive	inactive	inactive	–	inactive	inactive	inactive	inactive
O=C(O)COCC(=O)O	inactive	inactive	inactive	inactive	inactive	–	inactive	inactive	inactive	inactive
O=C(OCCOCCOCCOC(=O)c1ccccc1)c1ccccc1	inactive	inactive	inactive	inactive	inactive	–	inactive	inactive	inactive	–
FC1(F)C(F)(F)C(F)(F)C2(F)C(F)(C1(F)F)C(F)(F)C(F)(F)C1(F)C(F)(F)C(F)(F)C(F)(F)C(F)(F)C12F (configuration not stated)	inactive	inactive	inactive	inactive	inactive	–	inactive	inactive	inactive	inactive
C[C@H]1C[C@H]2[C@@H]3CCC4=CC(=O)C=C[C@]4(C)[C@@]3(F)[C@@H](O)C[C@]2(C)[C@@]1(O)C(=O)COP(=O)(O)O	inactive	inactive	inactive	inactive	inactive	inactive	inactive	inactive	inactive	inactive
COc1cc(CNC(=O)CCCC/C=C/C(C)C)ccc1O	inactive	inactive	inactive	inactive	inactive	–	inactive	inactive	inactive	–
CC(C)C[C@H](NC(=O)[C@H](Cc1ccccc1)NC(=O)c1cnccn1)B(O)O	15 nM (active) and 9.4 nM (active)	21.1 nM (active) and 18.8 nM (active)	376 nM (active) and 211 nM (active)	376 nM (active) and 94.4 nM (active)	inactive	–	inactive	inactive	inactive	inactive
Cc1cccc(C)c1NC(=O)CN1CCCC1	inactive	inactive	inactive	inactive	inactive	inactive	inactive	inactive	inactive	–

Structure (SMILES)	Potency [1]	Potency [2]	Potency [3]	Potency [4]	Potency [5]	Potency [6]	outcome [7]	outcome [8]	Potency [9]	outcome [10]
O=c1[nH][nH]c2ccccc12	inactive	inactive	inactive	inactive	inactive	inactive	inactive	inactive	inactive	inactive
CCOc1ccccc1O	inactive	inactive	inactive	inactive	inactive	inactive	–	inactive	inactive	–
COc1ccc(/C=C/S(=O)(=O)NC(=O)c2ccc(C)cc2Cl)cc1	30.6 µM (active)	21.7 µM (active)	inactive	inactive	inactive	–	inactive	inactive	inactive	inactive
CCCCOC(=O)C(C)Oc1ccc(Oc2ccc(C(F)(F)F)cn2)cc1 (configuration not stated)	inactive	inactive	inactive	inactive	inactive	inactive	–	inactive	inactive	inactive
COc1ccc(C(=O)c2ccc(C)cc2)c(O)c1	inactive	inactive	inactive	inactive	inactive	61.8 µM (active)	inactive	inactive	inactive	–
O=C(OC1C[C@H]2CC[C@@H](C1)[N+]21CCCC1)C(O)(c1ccccc1)c1ccccc1 (some centres not stated)	inactive	inactive	inactive	inactive	inactive	inactive	inactive	inactive	inactive	inactive
OCC(O)c1ccccc1 (configuration not stated)	inactive	inactive	inactive	inactive	inactive	–	inactive	inactive	inactive	inactive
O=C(O)CNc1ccccc1	inactive	inactive	inactive	inactive	inactive	inactive	inactive	inactive	inactive	inactive
O=Cc1ccc([N+](=O)[O-])cc1	inactive	inactive	inactive	inactive	inactive	inactive	inactive	inactive	inactive	inactive
Clc1cc(Cl)c2c(c1)N=C1CCCCCN1C2	inactive	inactive	inactive	inactive	inactive	–	inactive	inactive	inactive	inactive
CCCC1CCCC(=O)O1 (configuration not stated)	inactive	inactive	inactive	inactive	inactive	–	inactive	inactive	inactive	inactive
C=CC(O)CCCCC (configuration not stated)	inactive	inactive	inactive	inactive	–	–	inactive	inactive	inactive	–
O=C(O)c1ccncc1	inactive	inactive	inactive	inactive	inactive	–	–	inactive	inactive	–
CCCC(=O)OCCC(C)C	inactive	inactive	inactive	inactive	inactive	–	–	inactive	inactive	inactive
CC(C)NC(=O)c1ccccc1N	inactive	inactive	inactive	inactive	–	–	inactive	inactive	inactive	inactive
N#CCCCC(C#N)CCC#N (configuration not stated)	inactive	inactive	inactive	inactive	–	inactive	inactive	inactive	inactive	inactive
CCn1nc(Cc2ccccc2)cc1C1CCN(C[C@H]2C[C@H](N(C)[C@@H](C(=O)O)C(C)C)C[C@@H]2c2cccc(F)c2)CC1	inactive	inactive	inactive	inactive	inactive	–	–	inactive	inactive	inactive
CCCCCO	inactive	inactive	inactive	inactive	–	–	inactive	inactive	inactive	inactive
O=C1C=CCCC1	inactive	inactive	inactive	inactive	–	–	inactive	inactive	inactive	inactive
O=C(O)CCc1nc2ccccc2[nH]1	inactive	inactive	inactive	–	inactive	inactive	inactive	inactive	inactive	inactive
CCOC(=O)CC(O)(CC(=O)OCC)C(=O)OCC	inactive	inactive	inactive	inactive	–	–	inactive	inactive	inactive	–
O=C(O)c1cc(C(=O)O)cc([N+](=O)[O-])c1	inactive	inactive	inactive	inactive	inactive	–	–	inactive	inactive	inactive
Oc1ccc(CCNCCCCCCNCCc2ccccc2)cc1O	inactive	inactive	inactive	–	inactive	–	inactive	inactive	inactive	inactive
O=[N+]([O-])c1ccccc1CCO	inactive	inactive	inactive	inactive	–	inactive	inactive	inactive	inactive	inactive
O=P(c1ccccc1)(c1ccccc1)c1ccccc1	inactive	inactive	inactive	inactive	–	–	inactive	inactive	inactive	inactive
Nc1ncnc2c1ncn2[C@@H]1O[C@H](CO)[C@@H](O)[C@H]1O	inactive	inactive	inactive	inactive	inactive	–	–	inactive	inactive	inactive
